POLB inh: qHTS Assay for Inhibitors of DNA Polymerase Beta; P06746; Pol beta primer extension/strand displacement, fluorescence kinetic; Potency, µM (doses to about 114 µM), most hits filed as inhibitors; 1.3% of 340,000 active
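Kinetic readout of DNA synthesis with strand displacement by Pol beta. Compound and 10 nM enzyme sit 15 min at room temperature; 50 nM substrate starts the reaction, read immediately and at 10 min.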
PI5P4K alpha inh: qHTS for Inhibitors of phosphatidylinositol 5-phosphate 4-kinase (PI5P4K) | Phosphatidylinositol 5-phosphate 4-kinase type-2 alpha (Homo sapiens), P48426 | PI5P4Kalpha enzyme, ADP-Glo luminescence, 60 min; active compounds read low | max response, % | 1.2% of 330,000 active | AID 652105, 2013; active = max response of -50% or lower; inconclusive = between -30% and -50%; inactive = -30% or higher; note: value at the top dose of about 77 µM
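qHTS, 1536-well: enzyme/substrate mix, compound by pin tool, 5 microM ATP final; RT 60 min; ADP-Glo reagents 1 (45 min) then 2 (30 min); luminescence.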
WRN helicase inh: qHTS for Inhibitors of WRN Helicase | WRN helicase unwinding, fluorescent forked duplex, kinetic | 0.46% of 360,000 active | Potency, µM (doses to about 114 µM), actives largely listed as inhibitors | Bifunctional 3'-5' exonuclease/ATP-dependent helicase WRN (Homo sapiens), Q14191 | AID 651768, 2012; note: nearly all actives have a fitted effect of over 55% in size
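Kinetic red-fluorescence monitoring (525/598 nm) tracks WRN helicase activity after 100 nM fluorophore-quencher forked duplex and 2 mM ATP are added to 20 nM enzyme pretreated 15 min at room temperature with compound.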
Pol iota inh: qHTS for Inhibitors of Polymerase Iota. Pol iota fluorescent replication assay, 10 min. Potency, µM (highest dose often 115 µM), usual class: inhibitors. 1% of 390,000 active
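Pol iota at 10 nM preincubated 15 min with compounds at room temperature; reaction started with fluorescent substrate, 50 nM final. Fluorescence read kinetically at 0 and 10 min; buffer-only wells as negative control.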
POLH inh: qHTS for Inhibitors of Polymerase Eta. DNA polymerase eta (Homo sapiens), Q9Y253. recombinant Pol eta, fluorescent DNA replication assay. Potency, µM (top dose mostly 114 µM), most hits filed as inhibitors. 1.2% of 390,000 active. AID 588591, 2011
Target sequence (Q9Y253 whole entry, looked up): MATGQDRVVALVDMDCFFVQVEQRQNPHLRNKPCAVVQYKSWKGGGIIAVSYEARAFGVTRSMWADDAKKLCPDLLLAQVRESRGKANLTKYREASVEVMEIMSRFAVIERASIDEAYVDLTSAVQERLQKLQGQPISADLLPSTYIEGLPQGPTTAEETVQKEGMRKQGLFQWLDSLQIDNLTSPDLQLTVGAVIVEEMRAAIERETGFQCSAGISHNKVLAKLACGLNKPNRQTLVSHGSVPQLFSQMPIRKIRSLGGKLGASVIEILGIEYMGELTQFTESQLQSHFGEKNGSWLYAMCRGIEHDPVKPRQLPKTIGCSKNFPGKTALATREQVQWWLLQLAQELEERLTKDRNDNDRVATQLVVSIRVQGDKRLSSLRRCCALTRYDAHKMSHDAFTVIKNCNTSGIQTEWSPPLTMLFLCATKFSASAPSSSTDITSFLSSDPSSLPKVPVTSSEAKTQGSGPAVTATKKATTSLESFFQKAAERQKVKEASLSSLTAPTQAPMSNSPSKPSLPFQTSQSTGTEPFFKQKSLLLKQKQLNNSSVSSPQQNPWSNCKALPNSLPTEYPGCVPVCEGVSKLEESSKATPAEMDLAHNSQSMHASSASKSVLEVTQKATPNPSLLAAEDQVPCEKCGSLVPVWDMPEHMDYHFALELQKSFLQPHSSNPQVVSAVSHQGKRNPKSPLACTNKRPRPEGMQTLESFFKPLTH
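Pol eta (10 nM) was preincubated with compounds for 15 min at room temperature, after which fluorescent replication substrate (50 nM final) was added to start the reaction. Fluorescence was read kinetically at 0 and 10 min.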
Pol kappa inh: qHTS for Inhibitors of Polymerase Kappa; DNA polymerase kappa (Homo sapiens), Q9UBT6; purified Pol kappa, fluorescent DNA synthesis assay, 10 min; Potency, µM (series often up to 107 µM), hits mostly inhibitors; 0.53% of 400,000 active; AID 588579, 2011
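Inhibition of 10 nM Pol kappa is measured by a fluorescent read-out at 0 and 10 min following addition of 50 nM substrate (final), with a 15-min room-temperature compound preincubation.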
A number is an active result; - = inactive; ? = inconclusive; . = not tested or not shown; [ ] = remark or other dose. Shown are actives, neighbours in structure and some others; about 2.8% of the full set was active somewhere. Unless noted, calls come from the whole dose curve; as a rule, active = well fitted curve in the direction sought with a large enough effect; inconclusive = small, poorly fitted or top-dose-only effect, or another doubt; inactive = no such curve, though single readings can be large; an effect the other way counts as inactive or inconclusive.

SMILES	POLB inh	PI5P4K alpha inh	WRN helicase inh	Pol iota inh	POLH inh	Pol kappa inh
CCn1c(=N)c(S(=O)(=O)c2ccccc2)cc2c(=O)n3ccccc3nc21	-	-	-	-	-	-
O=C(Nc1ccccc1C(=O)O)/C(=C/c1ccc([N+](=O)[O-])cc1)NC(=O)c1ccc(Br)o1	28.2µM	-	-[11.6 µM]	-	39.8µM	-
CCOC(=O)Cc1nnc(NC(=O)CSc2nnc3c4ccccc4n(C)c3n2)s1	45µM	.	?	5µM	-	?
CC(=O)c1ccc(OCC(O)CN2CCN(CCN3C(=O)c4cccc5cccc(c45)C3=O)CC2)cc1 (stereo unspecified)	14µM	-	-	?	?	-
O=C(O)/C(=C\c1cccc([N+](=O)[O-])c1)c1ccc(S(=O)(=O)N2CCCCC2)s1	25µM	-	-	?	?	-
CO/N=C/NC(=O)c1ccc([N+](=O)[O-])c(CS(=O)(=O)c2ccc(Cl)cc2)c1	-	-50	?	-	-	-
CN(c1ccccc1)S(=O)(=O)c1cc(C(=O)OCC(=O)c2c(N)n(C)c(=O)n(C)c2=O)ccc1Cl	.	-	-	-	-	-
CSc1nc(-c2cccs2)c(C#N)c(=O)[nH]1	-	?	-	-	-	-
Cc1cccn2c(=O)c3cc(S(=O)(=O)c4ccc(F)cc4)c(=N)n(Cc4ccco4)c3nc12	?	-	-	11.2µM	-	?
O=c1[nH]c(/C=C\c2ccc(O)c(Cl)c2)nc(O)c1[N+](=O)[O-]	-	-97	-	?	-	-
CC1CCCC(NC(=O)COC(=O)c2ccc([N+](=O)[O-])s2)C1C (stereo unspecified)	.	-	-	89µM	?	-
COC(=O)c1c(NC(=O)C2CC=CCC2C(=O)O)sc(C)c1C (stereo unspecified)	-	.	-	-	-	-
Cc1cc(C(=O)N/N=C/c2ccc3c(c2)OCO3)c(C)o1	-	-	-	-	-	-
C/C(=N\NC(=O)COc1ccc(C)cc1C(C)C)c1ccc(-n2ccnc2)cc1	-	-	-	-	-	-
Cc1nnc(N/N=C\c2ccc(-c3ccccc3[N+](=O)[O-])o2)n1N	-	-	-[11.6 µM]	4µM	-	-
Cc1onc(-c2ccccc2)c1C(=O)Nc1nnc(COc2ccc(Cl)cc2)s1	-	?	56.2µM	-	-	-
CC1(C(=O)NCc2ccc3c(c2)OCO3)CCN1C(=O)C1(c2ccc(Cl)cc2)CC1 (stereo unspecified)	.	-	-	.	.	.
COc1cc(C=CC(=O)OCC=Cc2ccc3c(c2)OCO3)cc(OC)c1OC	.	-	-	-	-	-
CCOC(=O)C1CCCN(C(=O)CSc2ccc(Br)cc2)C1 (stereo unspecified)	-	-54	?	-	-	-
CCCCCNC(=O)c1ccc2c(=O)[nH]c3c(C(=O)NCC4CCCO4)sc(=S)n3c2c1 (stereo unspecified)	-	-	?	-	25.1µM	-
COc1ccc(Nc2nc(N3CCCC3)nc3ccccc23)c(OC)c1	20µM	.	?	?	-	-
Cc1cc(C)c(S(=O)(=O)Nc2ccc3oc4c(c3c2)C(=O)CC(C)(C)C4)cc1C	-	.	.	79.4µM	-	-
CNc1ncnc(Sc2nc(N)nc3nc[nH]c23)c1[N+](=O)[O-]	.	-	-	?	-	-
Cc1ccc(C2=NOC(=O)/C2=C\c2ccc(C)o2)cc1	-	-	?	?	79µM	-
CCOc1ccc2nc(SCC(=O)NC(=O)NCc3ccco3)[nH]c2c1	50.1µM	?	-	?	?	-
SMILES	POLB inh	PI5P4K alpha inh	WRN helicase inh	Pol iota inh	POLH inh	Pol kappa inh
Cc1cc(C)c(NC(=O)c2cc(C)nc3c2c(C)nn3-c2cccc(F)c2)c(C)c1	-	.	.	-	-	-
CCN(CC)CCn1c2ccccc2c2cnc(N=CN(C)C)c(C#N)c21	20µM	-	-	?	?	-
Cc1ccc2nc3c(cc(S(=O)(=O)c4ccccc4)c(=N)n3Cc3ccco3)c(=O)n2c1	7.9µM	-	-	-	-	-
COc1ccc2c(CC(=O)NCc3ccc4c(c3)OCO4)coc2c1	17.8µM	.	?	?	50.1µM	?
O=C(CSc1ccccc1F)NC(=O)NCc1ccco1	10µM	?	-[11.6 µM]	?	?	-
COc1ccc(C)cc1NC(=O)CN(C)S(=O)(=O)c1ccc2[nH]c(=O)oc2c1	-	.	.	-	-	-
CCC(=O)Nc1ccc(S(=O)(=O)NCc2cccn2Cc2cccc(C)c2)cc1	-	.	.	89.1µM	-	-
C=CCn1c(N)c(C(=O)NCc2ccco2)sc1=S	-	.	-	-	-	-
COc1ccc(CCNC(=O)c2ccc(OCc3c(C)noc3C)cc2)cc1OC	.	-	-	-	-	-
Cc1ncc(CO)c(/C=N/NC(=O)c2cc(O)c(O)c(O)c2)c1O	0.316µM	.	.	.	.	.
CSCC[C@H](NC(=O)[C@H](Cc1ccccc1)n1c(=O)[nH]c2ccccc2c1=O)C(=O)N1CCC(C(=O)O)CC1	-	-	-	-	-	-
COc1cc(SC)ccc1C(=O)Nc1cccc(C2OCCCO2)c1	-	-	-	-	-	-
Oc1c(Br)cc(Br)cc1/C=N/n1c(-c2ccccc2)n[nH]c1=S	-	-54.1	-	-	-	-
O=C(NC1CCCCC1)C(c1cccnc1)N(C(=O)c1ccc(Cl)nc1)C1CCCCC1 (stereo unspecified)	-	-	-	-	-	-
CC(=O)c1ccc(O)c(CSC2=NCCS2)c1	-	-	-	-	-	-
Cc1cccc(C(=O)Nc2scc(-c3ccc(Br)cc3)c2C(=O)O)c1	.	?	?	-	-	-
O=C(N/N=C/c1ccccc1Cl)c1nc2ccc([N+](=O)[O-])cc2c(=O)[nH]1	-	?	-	10µM	-	-
CCOc1ccccc1N1CCN(c2nc(N)c(C#N)c(CC#N)c2C#N)CC1	-	-67.1	-	-	?	-
O=C(O)CN1C(=O)c2ccc(Oc3cccc4c3C(=O)N(CC(=O)O)C4=O)cc2C1=O	-	.	-	-	79.4µM	-
